Hits are enriched below; roughly 22% of the tested compounds scored in any of these assays.
Cycloheximide cs = counter-screen for Shiga toxin inhibitors: cycloheximide protein synthesis inhibition. cell reporter, cycloheximide protein synthesis inhibition counterscreen. max response, %. 12% of 300,000 active. AID 2314; in the data active means max response mostly above about 13%, no sharp cut-off; inactive means mostly below about 14%; further: read at 38.3 µM for the half of the compounds with a filed dose; 0% is about no effect
LmPK inhibitor = LmPK (Leishmania mexicana) enzyme inhibition; 0.37% of 290,000 active; AID 1721; Q27686; Potency, µM (top dose mostly 57.5 µM), inactives show at the highest dose activity change, negative = inhibition, actives largely listed as inhibitors; purified LmPK, Kinase-Glo ATP luminescence, 1 h; further: potency means the concentration at half of the fitted maximal effect; on the % scale 0 is the no-effect control and ±100 the full control effect
Target sequence (Q27686 whole entry, looked up): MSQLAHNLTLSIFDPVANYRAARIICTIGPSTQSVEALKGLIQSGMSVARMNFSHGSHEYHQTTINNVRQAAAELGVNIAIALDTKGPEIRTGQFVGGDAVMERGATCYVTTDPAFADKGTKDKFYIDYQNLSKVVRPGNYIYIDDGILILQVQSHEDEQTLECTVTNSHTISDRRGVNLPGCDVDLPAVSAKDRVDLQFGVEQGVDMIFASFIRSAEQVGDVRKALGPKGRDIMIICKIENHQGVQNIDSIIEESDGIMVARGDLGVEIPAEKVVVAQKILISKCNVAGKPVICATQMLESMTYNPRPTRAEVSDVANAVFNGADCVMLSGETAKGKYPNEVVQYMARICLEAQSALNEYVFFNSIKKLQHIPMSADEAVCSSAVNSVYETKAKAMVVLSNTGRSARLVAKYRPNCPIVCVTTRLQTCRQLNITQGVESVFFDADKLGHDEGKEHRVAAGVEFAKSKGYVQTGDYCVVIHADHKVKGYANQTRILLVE
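In 50 mM imidazole pH 7.2 with 7 mM MgCl2, LmPK (0.1 nM) turned over PEP (0.5 mM) and ADP (0.1 mM) for 1 h at room temperature. Luciferase read-out of ATP.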
Pf growth 48h = P. falciparum growth inhibition at 48 hours (one generation); P. falciparum luciferase growth in erythrocytes, 48 h; Potency, µM (top dose mostly 28.7 µM), for the others: at the top dose activity change, negative = inhibition, most hits filed as inhibitors; 5.9% of 310,000 active; further: potency means the concentration at half of the fitted maximal effect; on the % scale 0 is the no-effect control and ±100 the full control effect
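Compounds are pin-transferred into medium, infected erythrocytes (2% hematocrit, 0.1% parasitemia final) are added, and plates sit one parasite generation at 37 C in 5% CO2. Detection reagent is then added and luminescence measured.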
Shiga inhibitor = blocks Shiga toxin action in Vero cells; Vero cells, Shiga toxin protein synthesis inhibition reporter; inhibition, % at 38.7 µM; 9.2% of 290,000 active; AID 2315; in the data active means inhibition mostly above about 28%, no sharp cut-off; inactive means mostly below about 43%; further: 0% is about no effect
Pf growth 96h = P. falciparum growth inhibition at 96 hour, primary screen for plastid delayed-death inhibitors. P. falciparum luciferase reporter growth, 96 h. Potency, µM (highest dose often 28.7 µM), for inactives: at the highest dose activity change, negative = inhibition, most hits filed as inhibitors. 6.9% of 320,000 active. AID 504834; further: potency means the concentration at half of the fitted maximal effect; on the % scale 0 is the no-effect control and ±100 the full control effect
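Delayed-death screen, second-generation endpoint: infected erythrocytes, 2% hematocrit, 0.05% parasitemia final; 96 hours at 37 C, 5% CO2; luciferase detection reagent; luminescence decrease equals reduced growth.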
Starred values were filed as active, the others as inactive; i = inactive; ? = inconclusive; . = no result shown; ! = not active in a repeat; [ ] = another dose, or the depositor's remark. Unless noted, the call rests on the fitted dose curve; in most records, active means well fitted inhibition curve with a large enough effect; inconclusive means small, poorly fitted or top-dose-only effect, or another doubt; inactive means no such curve, though single readings can be large or run the other way.

SMILES	Cycloheximide cs	LmPK inhibitor	Pf growth 48h	Shiga inhibitor	Pf growth 96h
COC(=O)C1=C(c2ccc(F)cc2OCc2ccccc2)C[C@@H]2CC[C@H]1N2C(=O)NC1Cc2ccccc2C1	.	.	?	.	1.65µM*
CCn1nnc2cc(C(=O)Nc3cc(Cl)ccc3C)ccc21	.	.	-6.1%	.	-12.1%
Cc1ccc(SC(C)C(=O)NCC(C)C)cc1 (stereo not given)	8.6	-6.8%	14.7µM*	12.1	-6.7%
CSc1ccc(/C=N/NC(=O)c2sccc2C)cc1	45.5*	?	324.9%	63.7*	467.9%
C/C(=N\NC(=O)c1ccc(Cl)c(Cl)c1)c1ccccn1	8.4	-3.8%	0.586µM*	5.4	?
CCN(CC)S(=O)(=O)c1ccc(N2CCc3ccccc3C2)nc1	36.9*	10.8%	?	25.7	-23.4%
COc1ccc(/C(C)=N/NC(=O)CNC(=O)c2cccnc2)cc1OC	-1.3	-4.1%	13.7%	-5.6	-24.6%
COC(=O)C1=C(c2ccc(F)cc2F)C[C@@H]2CC[C@H]1N2C(=O)NCc1ccc(C(F)(F)F)cc1	.	.	11.7µM*	.	?
CN(C)CCN(C(=O)c1ccco1)c1nc2cc3c(cc2s1)OCCO3	38.5*	8.5%	75.4%	41.2	29.0%
COC(=O)C1=C(c2ccc(F)cc2OCc2ccccc2)C[C@@H]2CC[C@H]1N2C(=O)NCCCc1ccccc1	.	.	11.7µM*	.	5.22µM*
CCOC(=O)c1ccc(NC(=O)C(CC)CC)cc1	29.9*	-1.1%	74.9%	71.2*	.
O=C(CSc1nc2cc(Cl)ccc2s1)c1ccco1	20.1*	4.0%	39.5%	55.8	10.4µM*
O=C1S/C(=C/c2ccccc2F)C(=O)N1CCN=C1NS(=O)(=O)c2ccccc21	-2.6	-0.4%	4.8%	-1.7	-0.2%
Cc1cc2nc(SC(C)C(=O)O)[nH]c2cc1C (stereo not given)	-2.3	-6.6%	4.1%	-4.8	?
Cc1nc([N+](=O)[O-])c(C(=O)OCc2cccc(Br)c2)n1C	7.7	9.0%	2.3%	27.6	7.38µM*
COCCCn1c(C(=O)NC2CCCCC2C)cc2c(=O)n3cccc(C)c3nc21 (stereo not given)	-2.1	5.1%	?	2.6	?
O=C(O)COc1ccc(Br)cc1/C=N\Nc1ccccn1	8.0	-2.5%	-5.3%	-8.8	?
O=C(OCCN1CCCCC1)c1ccc(Cl)cc1	12.4	2.0%	.	38.5	2.5%
O=C1/C(=C\c2cccnc2)N2CCC1CC2	-1.4	-0.5%	?	7.6	9.28µM*
NC(=O)c1ccccc1NC(=O)C1CCCO1 (stereo not given)	-1.1	-4.9%	0.8%	2.3	10.4µM*
CSc1ccc(/C=N/NC(=O)c2ccc(C)c(C)c2)cc1	43.7*	5.7%	30.3%	52.2*	-11.7%
CCc1nnc(SCCSc2nnc(CC)n2N)n1N	1.7	0.1%	27.8%	-12.7	140.5%
Nc1nn(-c2ccccc2Cl)cc1-c1nn[nH]n1	2.0	-7.5%	-8.9%	-5.9	5.4%
Cc1ccc2nc(NC(=O)C3CCN(S(=O)(=O)c4cccs4)CC3)sc2c1	-3.8	5.8%	?	25.8	0.0%
CSc1ccc(/C=N/NC(=O)c2cc(O)cc(O)c2)cc1	22.2*	?	97.7%	40.8*	55.2%
SMILES	Cycloheximide cs	LmPK inhibitor	Pf growth 48h	Shiga inhibitor	Pf growth 96h
CCCOc1cccc(-c2cc(C(=O)NNC(=S)NCC)c3ccccc3n2)c1	25.0*	5.6%	10.4µM*	87.3*	.
O=c1c2cc(Br)ccc2nc(-c2ccccc2)n1O	11.3*	-1.4%	.	14.9	-4.7%
O=C(NCC1CCCO1)C(=O)N/N=C\c1ccc2c(c1)OCO2 (stereo not given)	10.3	-1.7%	3.8%	-14.8	?
CN(C)c1ccc(-c2sc(Nc3ccccc3)n[n+]2-c2ccc(F)cc2)cc1	35.9*	-3.7%	40.4%	50.4*	?
O=C(NCCNC(=O)c1ccccc1Cl)c1ccco1	3.5	5.0%	11.2%	10.1	-7.8%
CCCC[C@]12Cc3ccccc3[C@H](O1)C1=C(O2)C(=O)c2ccccc2C1=O	-1.0	-6.7%[11.5 µM]	?	i	0.849µM*
O=C(Nc1cccc(F)c1)N1CC=C(n2c(=O)[nH]c3ccccc32)CC1	-1.1	5.4%	10.4µM*	-6.1	31.8%
CNC(=S)NNC(=O)c1c(C)nc2cc(C)ccn12	-0.3	-1.3%	1.0%	-8.8	0.7%
CCc1ccc(Nc2n[n+](-c3ccccc3)c(-c3cc(OC)c(OC)cc3Br)s2)cc1	2.0	2.3%	?	-9.4	11.7µM*
COCCN(C(=S)Nc1ccc(Cl)cc1OC)C1CCN(C(C)=O)CC1	-5.8	1.7%	-0.7%	-6.2	15.0%
O=C1NC(=O)/C(=C/c2ccc(-c3cc(C(=O)O)ccc3Cl)o2)S1	-1.0	-17.2%	5.5%	-7.1	?
CCn1c(=O)c(C(=O)Nc2ccccc2S(N)(=O)=O)c(O)c2ccccc21	11.8*	1.1%	49.5%	44.7	-21.8%
COc1ccc(C(=O)N2CCC(CCC(=O)Nc3cccc(C)c3)CC2)cc1	13.3	-3.2%	-14.4%	10.6	-2.2%
Cc1ccc2c(c1)C1CN(C)CCC1N2S(=O)(=O)c1cc(C(F)(F)F)ccc1Cl (stereo not given)	.	.	9.28µM*	.	-120.2%
Cc1ccc(S(=O)(=O)NCCNC(=O)c2nonc2N)cc1	0.9	-2.1%	19.9%	-5.6	1.5%
Cc1cc(=O)oc(C)c1C(=O)N1CCc2c([nH]c3ccccc23)C1C(C)C (stereo not given)	-3.5	6.2%	.	-9.3	11.7µM*
CN(C)c1ccc(/C=C/c2c([N+](=O)[O-])c(=O)n(C)c(=O)n2C)cc1	14.9	-4.2%	27.4%	17.7	15.9%
O=C(COc1ccccc1)N=C1SC2CS(=O)(=O)CC2N1c1ccccc1 (stereo not given)	-1.7	13.7%	13.7%	-6.0	0.0%
O=C1NC(=S)/C(=C\c2ccc(-c3ccccc3Cl)o2)S1	10.8	-0.9%	25.3%	31.3*	-9.8%
Cc1ccc(/C=N/Nc2ccccn2)s1	39.9*	1.3%	93.7%	102.2*	70.8%
CCC(C)(C)NC(=O)C(c1cccc(OC)c1OC)N(CCOC)C(=O)CCC(=O)Nc1cc(C)on1 (stereo not given)	-1.0	-8.2%	2.9%	-5.3	10.4µM*
CCOC(=O)N1CCC(=C2c3ccc(Cl)cc3CCc3cccnc32)CC1	-4.4	3.6%	11.7µM*	-14.7	10.4µM*!
Nn1cnnc1N/N=C/c1ccccc1C(F)(F)F	4.5	-1.5%	?	4.0	?
O=C(CN1CCN(CC(=O)Nc2ccc(-c3ccccc3)cc2)CC1)Nc1ccc(F)cc1	-7.2	-0.7%	-15.0%	-15.7	-0.5%
CCCC(=O)NC(c1ccccc1)c1c(O)ccc2ccccc12 (stereo not given)	-2.0	-7.5%	0.0%	17.3	10.6%
CC(Cc1ccccc1)NC(=O)c1cc([N+](=O)[O-])ccc1Cl (stereo not given)	5.0	3.1%	?	10.2	?

Bioassay records: PubChem BioAssay, National Center for Advancing Translational Sciences (NCATS)
